CYP2C9 inhib: blockers of cytochrome P450 2C9 activity – biochemical, luminescence, ADME assay, primary screen; P11712; CYP2C9 Supersomes, luciferin-H conversion; inhibition, % at 5 µM; hit rate 20% among 96,000; AID 777, 2007;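 active = blocking of liver enzyme CYP2C9 beyond about 50% at 5 µM, limit read from the data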
Target sequence (P11712 whole entry, looked up): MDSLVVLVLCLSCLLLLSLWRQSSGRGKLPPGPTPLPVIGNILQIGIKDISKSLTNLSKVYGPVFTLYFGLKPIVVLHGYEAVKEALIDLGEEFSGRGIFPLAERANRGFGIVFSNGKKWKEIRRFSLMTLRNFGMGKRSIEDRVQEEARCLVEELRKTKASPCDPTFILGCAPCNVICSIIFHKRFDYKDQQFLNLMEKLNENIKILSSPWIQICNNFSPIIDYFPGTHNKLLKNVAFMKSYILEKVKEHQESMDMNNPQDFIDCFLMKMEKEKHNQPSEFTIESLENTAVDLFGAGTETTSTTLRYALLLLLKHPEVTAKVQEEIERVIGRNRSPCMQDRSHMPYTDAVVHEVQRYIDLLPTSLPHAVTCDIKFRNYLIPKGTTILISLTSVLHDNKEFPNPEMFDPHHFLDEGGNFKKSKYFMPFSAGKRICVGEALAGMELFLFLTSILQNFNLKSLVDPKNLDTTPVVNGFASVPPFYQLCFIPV
PostGolgi yeast: phenotypic screen on post-Golgi transport, primary screen; post-Golgi transport phenotypic cell assay; inhibition, % at 10 µM; hit rate 0.9% among 98,000;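 also: yeast cells grown in 1536-well plates; yeast grown about 18 h at 30C before absorbance read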
PostGolgi ctrl: growth inhibition of yeast control strain, primary screen, counter-screen for post-Golgi transport modulator project. efflux-deficient yeast background strain, growth absorbance A615, 16 h. inhibition, % at 10 µM. AID 738, 2007. hit rate 5% among 98,000
CYP2C19 act: human CYP2C19 activators, primary screen, biochemical, luminescence; activation factor at 5 µM; Cytochrome P450 2C19 (Homo sapiens), P33261; recombinant CYP2C19, luciferin-H EGE luminescence; stronger effect = higher value; 0 = fully inhibited enzyme, 1 = untreated enzyme; 96,000 tested, under 10 active;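 active = activation factor of at least 2 at 5 µM in the primary screen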;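 also: 0 = wells with 2.5 mM tranylcypromine and 1 = vehicle-only wells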
CYP2C19 inh: blockers of cytochrome P450 2C19 activity – biochemical, luminescence, ADME assay, primary screen; CYP2C19 Supersomes, luciferin-H EGE luminescence, 30 min; inhibition, % at 5 µM; hit rate 21% among 96,000; AID 778, 2007;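 active = CYP2C19 inhibition above a set limit at 5 µM in the primary screen, cut at about 50% in these data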;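 also: plate controls were negative control wells for no effect and 2.5 mM tranylcypromine positive control for full effect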
CYP2C9 activ: human CYP2C9 activators, primary screen, biochemical, luminescence; Cytochrome P450 2C9 (Homo sapiens), P11712; recombinant CYP2C9, luciferin-H conversion; stronger effect = higher value; factor 1 = untreated enzyme, 0 = blocked; activation factor at 5 µM; hit rate 1.4% among 96,000;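 active = activation factor of 2 or more for CYP2C9 at a 5 µM dose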;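 also: 0 = sulfaphenazole-blocked wells and 1 = vehicle-only wells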
* hit, by the source's call; . = no result shown. Sampled rows, rich in hits. Any-hit rate of the full collection: about 32%. Rule as the data show it, unless noted: active = inhibition above about 30%; inactive = the rest.

SMILES	CYP2C9 inhib	PostGolgi yeast	PostGolgi ctrl	CYP2C19 act	CYP2C19 inh	CYP2C9 activ
COC(=O)CNC(=O)Cn1cnc2sc(C)c(S(=O)(=O)N3CCC(C)CC3)c2c1=O	.	-3	-7	.	.	.
COc1ccc(CCNC(=O)Cc2ccc(OCc3ccccc3)c(OC)c2[N+](=O)[O-])cc1OCc1ccccc1	90*	3	7	0.3	74*	0.1
COCCNC(=O)c1onc(CSc2ccc(C(C)C)cc2)c1C(=O)O	66*	-5	14	0.7	34	0.3
COC(=O)c1cc2c(=O)n3cccc(C)c3nc2n(Cc2cccnc2)c1=N	16	.	.	1	0	0.8
C#CC1CN(Cc2ccccc2)CC(C#C)N1C (stereo not drawn)	0	-2	-2	0.6	39	1
CCOc1cccc(C(=O)Nc2cccc(-c3nc4ncccc4o3)c2C)c1	25	-4	5	0.8	25	0.7
O=C(CCSc1ccccc1)Nc1nc2c(s1)COc1ccccc1-2	26	6	10	0.9	14	0.7
Cc1cc(C)c(NC(=O)CN2C(=O)NC3(CCOc4ccccc43)C2=O)c(C)c1 (stereo not drawn)	0	0	0	1	-2	1
O=C1CCCc2c1cc(C(=O)Nc1ccc(Cl)cn1)c(=O)n2-c1ccccc1	78*	-1	10	0.8	16	0.2
COc1cc(S(=O)(=O)N2CCN(C(=O)c3ccccc3F)CC2)c(OC)cc1NC(C)=O	23	-3	4	1	5	0.8
Cc1ccc(Cn2nnc3c(=O)[nH]c(C4CCN(C(=O)Cc5cccs5)CC4)nc32)cc1	89*	-4	-8	0.5	48	0.1
COc1ccc2[nH]c(C)c(CN3CCCCC3)c(=O)c2c1	-12	.	.	1.1	-12	1.1
O=C(CN1C(=O)c2cccc3cccc1c23)N1CCc2ccccc2C1	-78	-1	9	0.4	64*	1.8
COC(=O)C1=[N+]([O-])OC(C(=O)OC)C1c1c[nH]c2ccccc12 (stereo not drawn)	13	1	-7	0.8	21	0.9
COc1ccc(S(=O)(=O)Nc2ccc(Oc3ncccn3)c(Cl)c2)cc1	98*	4	-1	0	100*	0
C=CCNC(=O)C1CCN(c2nc(C)cc(-c3ccccc3)n2)CC1	77*	-1	8	0.2	82*	0.2
Cc1cc(=S)cc(C)n1CCCn1ccnc1	2	3	6	1.1	-8	1
CN1C(=O)C2(C(C#N)=C(N)Oc3c2oc(CO)cc3=O)c2ccccc21 (stereo not drawn)	-7	9	0	1.1	-12	1.1
CCCCCCNS(=O)(=O)c1ccc(OC)c(OC)c1	-135	-3	-1	0.1	85*	2.3*
S=C1NC(c2ccccc2)=NCN1c1ccc(Cl)cc1	42	1	7	0.2	80*	0.6
COc1ccc2[nH]c(C)c(CCN(Cc3cccs3)C(=S)Nc3ccccc3)c2c1	86*	10	29	0.5	50*	0.1
O=C(Nc1ccc2c(c1)OCO2)N1CCN(c2ncc(C(F)(F)F)cc2Cl)CC1	23	8	-2	0.8	18	0.8
O=C(Nc1ccc(Cn2cccn2)cc1)c1ccc(COc2cccc(Br)c2)cc1	83*	-9	8	0.4	57*	0.2
COc1ccc(-c2c3c(nc4sc5c(=O)[nH]c(C)nc5c24)CCC3)cc1	57*	-2	3	1.1	-5	0.4
COC(=O)c1ccc(NC(=S)Nc2ccccc2)cc1	23	2	0	0.5	52*	0.8
SMILES	CYP2C9 inhib	PostGolgi yeast	PostGolgi ctrl	CYP2C19 act	CYP2C19 inh	CYP2C9 activ
NC(=O)C1(N2CCCCC2)CCN(Cc2nc3ccccc3c(=O)[nH]2)CC1	4	9	-3	0.9	15	1
O=C(CSc1c[nH]c2ccccc12)N1CCOCC1	10	0	9	0.2	84*	0.9
Nc1nc(-c2cccs2)c(NC(=O)c2ccccc2)s1	21	-2	-5	0.6	39	0.8
O=C(Nc1ccccc1C(=O)NCc1cccnc1)c1ccco1	54*	1	1	0.2	78*	0.5
COc1ccc(CNC(=O)CCCCCn2c(SCC#N)nc3cc4c(cc3c2=O)OCO4)cc1	94*	-4	-3	0.5	48	0.1
c1ccc(-n2nnnc2Oc2cccc3cccnc23)cc1	-166	-3	29	0.1	90*	2.7*
Cc1ccc2c(c1)N(CC(=O)NC1CCCCC1C)C(=O)CO2 (stereo not drawn)	-12	-2	-3	0.6	43	1.1
CC1CCCCN1c1cc(C#N)c(C#N)cc1[N+](=O)[O-] (stereo not drawn)	10	-1	43*	0.8	25	0.9
C=CCOc1c(Cl)cc(CNCCC)cc1Cl	24	-5	13	0.4	59*	0.8
COC(=O)c1[nH]c2cccc(Cl)c2c1NC(=O)CN(C)C1CCCCC1	63*	5	3	0.5	48	0.4
Cc1ccnc(N/C=C(/NC(=O)c2ccccc2)C(=O)N/N=C\c2ccc(F)cc2)n1	20	13	9	1.1	-13	0.8
CCNS(=O)(=O)c1ccc2c3c(cccc13)C(=O)N2	29	3	-1	0.3	70*	0.7
COc1ccc(OCc2nc(N)nc(Nc3ccccc3)n2)cc1	70*	-1	-1	0.3	68*	0.3
CCOC(=O)CN1NC2(CCCC(C)C2)NC1=S (stereo not drawn)	-4	0	-7	0.4	61*	1
O=C(CN1CCOCC1)Nc1ccccc1C(=O)O	6	12	28	1.1	-8	0.9
CCOC(=O)C1CCN(C(=O)COc2ccc(Br)cc2)CC1	65*	-3	2	0.2	82*	0.4
O=S(=O)(NCC1CCCO1)c1cc(Cl)ccc1Cl (stereo not drawn)	-38	2	28	0.3	66*	1.4
CN(c1ccc(C(=O)NCCc2ccccc2)cc1)S(C)(=O)=O	4	2	13	0.9	12	1
CCCCNC(=O)NC1C(NC(=O)NCCCC)N(C)C(=O)N1C (stereo not drawn)	1	4	13	1.1	-8	1
C=CCn1c(SCc2ccc(C#N)cc2)nnc1-c1cccc(OC)c1	64*	-10	13	0.1	91*	0.4
CC(C)NC(=O)NC(=O)COC(=O)C1CCCN1C(=O)c1cccs1 (stereo not drawn)	17	-2	20	0.9	12	0.8
CCOC(=O)c1sc2nc(C)cc(C)c2c1N	10	5	7	0.9	11	0.9
CC(C)c1ccccc1OCC(=O)NCC(c1cccs1)N1CCOCC1 (stereo not drawn)	19	-6	15	0.3	68*	0.8
c1ccc(-c2csc3ncnc(NCCN4CCOCC4)c23)cc1	11	9	10	0.8	20	0.9
Cc1ccc2c(CC(=O)NCc3ccco3)coc2c1C	-54	5	5	0	99*	1.5
